Sampled rows, rich in hits. Any-hit rate of the full collection: about 3.3%.
PRMT1 inh = PRMT1 (human) inhibition, primary screen; Q99873; 370,000 tested, 1.3% active; AID 652257; recombinant PRMT1, activity-based probe fluorescence polarization; inhibition, % at 2.79 µM;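 active means inhibition above about 21% made by adding two undisclosed values, limit read from the data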
ABHD5-PLIN5 inh = ABHD5-PLIN5 protein interaction inhibition; Q00G26+Q8WTS1; Split G. princeps luciferase complementation, luminescence, 4 h; inhibition, % at 4 µM; 360,000 tested, 0.78% active;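 active means inhibition above the mean inhibition across every tested compound plus 3 SD, cut at about 22% in these data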;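 further: 0% = DMSO only wells and the 100% control is not disclosed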
rCAG RNA binder = r(CAG) repeat RNA binding | TO-PRO-1 dye displacement fluorescence | inhibition, % at 3 µM | 370,000 tested, 1.3% active | AID 651821;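 active means inhibition above the plate cutoff, the mean of all test compounds on that plate plus 3 SD, cut at about 35% in these data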;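 further: 0% = DMSO alone and 100% = 100 µM mitoxantrone as full dye displacement; higher means more dye released from RNA so lower well fluorescence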
NOD2-RIPK2 inh = NOD2-RIPK2 protein interaction inhibition; O43353; inhibition, % at 4.98 µM; 360,000 tested, 0.38% active; CHO BLA complementation NOD2-RIPK2, CCF4 ratio; in the data active means inhibition above about 21%;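 further: 0% = vehicle only and 100% = reference blocker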
Target sequence (O43353 whole entry, looked up): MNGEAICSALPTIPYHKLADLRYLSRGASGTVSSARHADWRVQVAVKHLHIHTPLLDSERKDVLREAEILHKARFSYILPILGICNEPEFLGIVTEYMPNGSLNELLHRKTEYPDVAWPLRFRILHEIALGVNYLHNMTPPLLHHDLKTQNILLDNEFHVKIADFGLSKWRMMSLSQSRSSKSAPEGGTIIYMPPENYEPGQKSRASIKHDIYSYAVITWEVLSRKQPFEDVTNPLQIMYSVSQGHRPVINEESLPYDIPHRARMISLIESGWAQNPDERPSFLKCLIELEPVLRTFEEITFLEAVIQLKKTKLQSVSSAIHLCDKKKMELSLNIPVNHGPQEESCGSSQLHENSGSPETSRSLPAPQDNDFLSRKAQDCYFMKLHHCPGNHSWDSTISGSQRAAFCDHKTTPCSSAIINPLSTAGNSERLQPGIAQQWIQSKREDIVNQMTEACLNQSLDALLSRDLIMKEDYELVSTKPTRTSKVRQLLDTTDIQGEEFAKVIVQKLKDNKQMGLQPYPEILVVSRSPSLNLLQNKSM
TLR4 MyD88 comp = TLR4-MyD88 interaction inhibition in cells; 200,000 tested, 0.18% active; HeLa CL3-4 TLR4/MyD88 BLA complementation, FRET ratio; O00206+Q99836; inhibition, % at 8.4 µM; AID 861; in the data active means inhibition above about 25%;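 further: 0% = vehicle and 100% = reference inhibitor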
TLR9-MyD88 block = inhibitors of human TLR9-MyD88 binding | Q9NR96+Q99836 | CHO BLA complementation TLR9-MyD88, CCF4 FRET ratio | inhibition, % at 4.98 µM | 340,000 tested, 0.21% active | AID 504734;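 active means inhibition above the mean over all tested compounds plus 3 SD, cut at about 21% in these data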;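 further: 0% = DMSO only wells and 100% = clavulanate BLA inhibitor control wells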
rCAG bind conf = r(CAG) RNA repeat binding, confirmation; 4,300 tested, 70% active; inhibition, % at 3 µM; AID 652065; TO-PRO-1 dye displacement fluorescence; shares compounds with rCAG RNA binder;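 active means inhibition above a per-plate cutoff, the mean inhibition of sample wells plus 3 SD, cut at about 35% in these data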;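 further: loss of TO-PRO-1 fluorescence as compound displaces dye from 1x1 AA loop RNA; 0% = DMSO only wells and 100% = 100 µM mitoxantrone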
DNA CAG counter = DNA CAG dye complex inhibition counter-screen; d(CAG) DNA oligo TO-PRO-1 dye displacement, fluorescence; AID 652068; 4,300 tested, 94% active; shares compounds with rCAG RNA binder; inhibition, % at 3 µM;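 active means inhibition above its plate's cutoff, the mean test-well inhibition plus 3 SD, cut at about 4.8% in these data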;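 further: 0% = DNA dye mix with DMSO and 100% = 100 µM mitoxantrone; hits displace the dye from DNA and so lower well fluorescence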
PRMT1 inh conf = PRMT1 (human) inhibition, FP confirmation; shares compounds with PRMT1 inh; recombinant His-PRMT1, activity-based probe fluorescence polarization; inhibition, % at 2.79 µM; 3,300 tested, 42% active;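 active means mean inhibition across replicates above the hit cutoff derived for the earlier primary screen, cut at about 22% in these data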
Numbers without * were called inactive; . = no result given.

SMILES	PRMT1 inh	ABHD5-PLIN5 inh	rCAG RNA binder	NOD2-RIPK2 inh	TLR4 MyD88 comp	TLR9-MyD88 block	PRMT1 inh conf	others
CCc1nc(N[C@H](C(=O)O)C(C)CC)c2oc3ccccc3c2n1 (stereo not given in full)	-2	1	11	-11	11	-11	.
O=C(COc1ccc2ccc(=O)oc2c1)NC1CCN(Cc2ccccc2)CC1	5	-8	-3	13	.	1	.
Nc1nc(-c2cc(O)ccc2[N+](=O)[O-])cc(-c2ccccc2)c1[N+](=O)[O-]	27*	1	57*	-13	.	6	18	rCAG bind conf=44*;DNA CAG counter=24*
Cn1ncc2c1NC(c1ccc(F)cc1)SCC2=O (stereo not given)	34*	-10	1	7	.	4	55*
O=c1nc2s/c(=C\c3ccc(-c4ccccc4[N+](=O)[O-])o3)c(=O)n2nc1-c1ccccc1	59*	-6	46*	-3	-2	2	7	rCAG bind conf=51*;DNA CAG counter=25*
CC1(C)CC(=O)C2=C(C1)Nc1[nH]c(=S)[nH]c(=O)c1C2c1ccccc1 (stereo not given)	66*	-2	18	0	-8	-13	6
COc1cccc2c(SCC(=O)N/N=C/c3ccccc3)cc(C)nc12	47*	-9	3	-1	2	0	-3
Cc1cccn2c(=O)c3cc(C#N)c(=NC(=O)c4cccs4)n(CC(C)C)c3nc12	2	-5	2	5	.	-17	.
O=C1CC(N2CCC(O)(c3ccc(Cl)cc3)CC2)C(=O)N1Cc1ccc(N2CCCC2=O)cc1 (stereo not given)	63*	7	-7	0	0	-3	4
Fc1ccccc1Cn1ccc2ccc(-c3ccc4ccn(Cc5ccccc5F)c4c3)cc21	-3	.	10	.	.	.	.
COc1ccccc1OCC(=O)N/N=C/C=C/c1ccc([N+](=O)[O-])o1	25*	7	36*	0	-11	8	9	rCAG bind conf=34;DNA CAG counter=17*
O=C(NCc1ccccn1)C1Nc2ccc(OC(F)(F)F)cc2C2C=CCC12 (stereo not given)	34*	1	37*	5	.	-6	4	rCAG bind conf=2;DNA CAG counter=2
O=C(NN=Cc1ccccc1C(F)(F)F)c1cc(-c2ccc(Cl)cc2)n[nH]1	-3	.	8	.	.	.	.
Cc1ccc(S(=O)(=O)c2nc(S(C)(=O)=O)sc2N2CCC(C)CC2)cc1	28*	0	0	-2	.	-14	1
Cc1cc2nc(-c3ccco3)c(Cc3ccccc3C(F)(F)F)n2c(C)c1Br	36*	40*	47*	9	.	.	17	rCAG bind conf=37*;DNA CAG counter=14*
CCN(CC)c1ccc(NC(=O)COC(=O)/C=C/c2nc3ccccc3s2)cc1	0	7	-2	-12	-2	-1	.
O=C(CCN1C(=O)/C(=C\C=C\c2ccccc2)SC1=S)Nc1ccccc1C(=O)O	4	-4	42*	4	.	-5	.	rCAG bind conf=88*;DNA CAG counter=57*
CSc1ccccc1NC(=O)CN1CCN(S(=O)(=O)c2ccccc2[N+](=O)[O-])CC1	0	3	4	-3	.	0	.
O=C(CN1C(=O)S/C(=C\c2cccs2)C1=O)Nc1ccc(O)cc1C(=O)O	32*	0	68*	-10	.	1	4	rCAG bind conf=49*;DNA CAG counter=15*
Cn1c(CNc2ccc(O)cc2)nc2ccccc21	39*	0	-19	-7	.	-4	-3
FC(F)(F)c1ccccc1Cc1c(-c2ccco2)nc2ccc(Br)cn12	36*	34*	39*	-9	.	.	17	rCAG bind conf=5;DNA CAG counter=2
Cc1ccc(OCc2nnn(CC(=O)NS(=O)(=O)c3c(C)noc3C)c2-c2ccccc2)cc1	1	-2	61*	-1	.	.	.	rCAG bind conf=67*;DNA CAG counter=19*
O=[N+]([O-])c1ccccc1SNc1ccccc1	-1	1	2	3	.	-1	.
CN1CCc2cccc3c2[C@H]1Cc1ccc(O)c(O)c1-3	86*	-3	13	-3	8	0	38*
COc1ccc(S(=O)(=O)Nc2ccccc2N2CCOCC2)cc1OC	0	11	0	-7	.	3	.
SMILES	PRMT1 inh	ABHD5-PLIN5 inh	rCAG RNA binder	NOD2-RIPK2 inh	TLR4 MyD88 comp	TLR9-MyD88 block	PRMT1 inh conf	others
O=C(O)[C@H]1CCCC[C@H]1C(=O)Nc1ccc(S(=O)(=O)N2CCOCC2)cc1	-2	-3	3	-18	.	-24	.
COc1cc(/C=C2/C(=O)NN(c3cccc(C)c3)C2=O)cc([N+](=O)[O-])c1O	32*	11	39*	2	7	5	18	rCAG bind conf=20;DNA CAG counter=6.1*
O=C(O)c1cccc(-n2c(O)c(C=C3N=c4ccccc4=N3)sc2=S)c1	31*	-13	81*	-2	.	-2	5	rCAG bind conf=64*;DNA CAG counter=22*
Cc1cccc(/N=C/c2sc3ccccc3c2O)n1	37*	-2	2	-6	.	-1	15
O=C(O)C1CCN(C(=O)c2ccccc2N2C(=O)[C@@H]3Cc4c([nH]c5ccccc45)C(c4cccc(Cl)c4)N3C2=O)CC1 (stereo not given in full)	1	-12	38*	-4	.	-8	.	rCAG bind conf=47*;DNA CAG counter=14*
COCCN=C1Sc2nc3c(C)cccc3cc2CN1Cc1ccco1	29*	16	18	2	-2	6	15
N#Cc1c2c(c(=S)n(-c3ccccc3)c1N)CCCC2	26*	-6	-3	-2	-1	-3	8
COc1ccc(Cl)cc1Cn1c(C)c(C(=O)NCc2ccc(F)cc2)sc1=O	-3	-1	5	4	.	.	.
COc1cccc(/C=C/C(=O)OCC(=O)Nc2cccc(S(=O)(=O)N3CCOCC3)c2)c1OC	-6	-6	-2	0	6	2	.
OC[C@@H]1CN(Cc2ccncc2)C[C@H](n2cnc3c(NC4CCCC4)ncnc32)O1	2	4	1	-10	.	.	.
COc1ccc(/C=N/NC(=O)CNC(=O)c2ccncc2)cc1	-2	0	0	-13	.	-10	.
Cc1ccc(NC(=O)OCCCN2C(=O)CCC23CCC(C)CC3)cc1 (stereo not given)	-5	.	-1	.	.	.	.
O=C(CSc1ccc(Cl)cc1)N1CCN(c2ccc([N+](=O)[O-])cc2Cl)CC1	28*	-8	1	5	-6	7	0
CCOC(=O)C1=C(C)N=C2SCCC(=O)N2C1c1ccc(OC)cc1 (stereo not given)	.	.	.	.	-1	.	.

Compound activity (PubChem)
